The supplement of paper PMC11732987, “Enantioselective OTUD7B fragment discovery through chemoproteomics screening and high-throughput optimisation” (Communications Chemistry, 2025)

Legend:
Test in all cases: log2 ratio of Biotin-Ahx-Ub-VS probe labelling (fragment/DMSO); higher = less target engagement (more negative = stronger competition), active = hit call of the paper (q ≤ 0.05, log2 ratio ≤ -1)
Conditions in all cases: compound concentration: 200 uM; treatment time: 3 h
[1] = biological target: T1, USP19 (UniProt O94966)
T1 sequence (whole entry): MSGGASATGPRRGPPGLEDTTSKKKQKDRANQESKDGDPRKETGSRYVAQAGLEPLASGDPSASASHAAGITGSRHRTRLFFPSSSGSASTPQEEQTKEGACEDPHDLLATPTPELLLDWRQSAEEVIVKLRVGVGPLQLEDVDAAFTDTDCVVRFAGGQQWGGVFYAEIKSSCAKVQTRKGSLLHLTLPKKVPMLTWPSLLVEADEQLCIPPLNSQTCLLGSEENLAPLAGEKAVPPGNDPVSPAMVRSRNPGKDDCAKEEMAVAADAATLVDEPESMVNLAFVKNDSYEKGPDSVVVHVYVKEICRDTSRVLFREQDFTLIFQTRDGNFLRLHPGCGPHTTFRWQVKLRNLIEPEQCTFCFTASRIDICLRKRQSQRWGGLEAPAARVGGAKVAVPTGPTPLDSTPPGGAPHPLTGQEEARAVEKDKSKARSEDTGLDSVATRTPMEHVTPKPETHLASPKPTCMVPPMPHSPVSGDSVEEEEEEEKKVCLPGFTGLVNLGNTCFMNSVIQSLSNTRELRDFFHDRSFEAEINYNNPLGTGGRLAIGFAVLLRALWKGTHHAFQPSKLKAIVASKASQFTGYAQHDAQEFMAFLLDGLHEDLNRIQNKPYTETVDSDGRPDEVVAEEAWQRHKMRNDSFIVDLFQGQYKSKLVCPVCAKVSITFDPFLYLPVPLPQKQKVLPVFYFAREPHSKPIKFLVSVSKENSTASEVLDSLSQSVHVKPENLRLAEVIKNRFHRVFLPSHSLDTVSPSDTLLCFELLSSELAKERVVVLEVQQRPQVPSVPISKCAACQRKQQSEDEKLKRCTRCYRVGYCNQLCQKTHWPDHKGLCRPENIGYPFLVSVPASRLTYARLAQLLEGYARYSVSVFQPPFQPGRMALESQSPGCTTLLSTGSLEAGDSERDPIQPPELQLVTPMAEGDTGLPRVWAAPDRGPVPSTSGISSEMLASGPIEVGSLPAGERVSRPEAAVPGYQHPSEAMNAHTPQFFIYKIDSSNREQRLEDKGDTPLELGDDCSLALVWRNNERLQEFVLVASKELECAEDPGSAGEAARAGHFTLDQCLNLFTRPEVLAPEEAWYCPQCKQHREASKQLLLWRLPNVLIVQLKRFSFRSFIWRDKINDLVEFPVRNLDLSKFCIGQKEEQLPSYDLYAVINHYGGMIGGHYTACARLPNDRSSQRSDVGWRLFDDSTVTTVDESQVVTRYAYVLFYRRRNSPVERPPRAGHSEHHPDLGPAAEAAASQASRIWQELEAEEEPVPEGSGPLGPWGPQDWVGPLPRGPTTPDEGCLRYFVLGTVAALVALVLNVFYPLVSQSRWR
Summary of the method: (§1)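 HEK293T lysate (495 µg per sample, in Tris/CHAPS/IGEPAL buffer with protease inhibitors) was treated in triplicate with fragment at 200 µM or with DMSO for 3 h. It was then treated with Biotin-Ahx-Ub-VS (0.5 µM final) for 1 h. Labelled DUBs were NeutrAvidin-enriched, digested with LysC and trypsin, and run by diaPASEF LC-MS/MS. Spectronaut label-free quantities were global-median-normalised. Values are average log2 ratios fragment/DMSO by unpaired t-test, using proteins with ≥2 unique peptides.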

[2] = biological target: USP24 (UniProt Q9UPU5)
Summary of the method: as §1

[3] = biological target: T2, USP25 (UniProt Q9UHP3)
T2 sequence (whole entry): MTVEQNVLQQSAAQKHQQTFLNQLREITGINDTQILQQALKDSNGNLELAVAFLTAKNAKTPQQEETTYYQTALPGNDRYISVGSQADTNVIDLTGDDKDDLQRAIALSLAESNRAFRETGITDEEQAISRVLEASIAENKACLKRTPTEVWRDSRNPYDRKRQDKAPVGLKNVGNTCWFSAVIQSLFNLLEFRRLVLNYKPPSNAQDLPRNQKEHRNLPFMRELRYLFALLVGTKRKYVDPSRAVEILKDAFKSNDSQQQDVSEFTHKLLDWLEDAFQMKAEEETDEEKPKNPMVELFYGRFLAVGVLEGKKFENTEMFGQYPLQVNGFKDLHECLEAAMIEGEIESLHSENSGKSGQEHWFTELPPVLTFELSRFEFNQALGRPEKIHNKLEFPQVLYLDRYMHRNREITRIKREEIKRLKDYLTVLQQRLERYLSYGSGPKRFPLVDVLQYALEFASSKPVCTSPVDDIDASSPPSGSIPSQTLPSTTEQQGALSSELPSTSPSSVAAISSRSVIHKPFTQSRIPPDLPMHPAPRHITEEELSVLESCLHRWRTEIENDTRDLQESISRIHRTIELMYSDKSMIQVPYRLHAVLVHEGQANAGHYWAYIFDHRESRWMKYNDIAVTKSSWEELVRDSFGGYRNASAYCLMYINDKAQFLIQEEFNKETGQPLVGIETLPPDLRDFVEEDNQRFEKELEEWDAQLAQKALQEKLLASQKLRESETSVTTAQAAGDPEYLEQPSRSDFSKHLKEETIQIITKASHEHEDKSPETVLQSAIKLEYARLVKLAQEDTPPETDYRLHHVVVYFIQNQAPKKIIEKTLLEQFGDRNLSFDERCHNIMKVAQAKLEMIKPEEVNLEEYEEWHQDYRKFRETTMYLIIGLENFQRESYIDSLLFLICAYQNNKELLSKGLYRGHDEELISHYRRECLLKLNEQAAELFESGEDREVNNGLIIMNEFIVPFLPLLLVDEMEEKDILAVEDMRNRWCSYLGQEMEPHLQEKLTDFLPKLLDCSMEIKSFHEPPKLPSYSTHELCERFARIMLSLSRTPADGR
Summary of the method: as §1

[4] = biological target: T3, USP28 (UniProt Q96RU2)
T3 sequence (whole entry): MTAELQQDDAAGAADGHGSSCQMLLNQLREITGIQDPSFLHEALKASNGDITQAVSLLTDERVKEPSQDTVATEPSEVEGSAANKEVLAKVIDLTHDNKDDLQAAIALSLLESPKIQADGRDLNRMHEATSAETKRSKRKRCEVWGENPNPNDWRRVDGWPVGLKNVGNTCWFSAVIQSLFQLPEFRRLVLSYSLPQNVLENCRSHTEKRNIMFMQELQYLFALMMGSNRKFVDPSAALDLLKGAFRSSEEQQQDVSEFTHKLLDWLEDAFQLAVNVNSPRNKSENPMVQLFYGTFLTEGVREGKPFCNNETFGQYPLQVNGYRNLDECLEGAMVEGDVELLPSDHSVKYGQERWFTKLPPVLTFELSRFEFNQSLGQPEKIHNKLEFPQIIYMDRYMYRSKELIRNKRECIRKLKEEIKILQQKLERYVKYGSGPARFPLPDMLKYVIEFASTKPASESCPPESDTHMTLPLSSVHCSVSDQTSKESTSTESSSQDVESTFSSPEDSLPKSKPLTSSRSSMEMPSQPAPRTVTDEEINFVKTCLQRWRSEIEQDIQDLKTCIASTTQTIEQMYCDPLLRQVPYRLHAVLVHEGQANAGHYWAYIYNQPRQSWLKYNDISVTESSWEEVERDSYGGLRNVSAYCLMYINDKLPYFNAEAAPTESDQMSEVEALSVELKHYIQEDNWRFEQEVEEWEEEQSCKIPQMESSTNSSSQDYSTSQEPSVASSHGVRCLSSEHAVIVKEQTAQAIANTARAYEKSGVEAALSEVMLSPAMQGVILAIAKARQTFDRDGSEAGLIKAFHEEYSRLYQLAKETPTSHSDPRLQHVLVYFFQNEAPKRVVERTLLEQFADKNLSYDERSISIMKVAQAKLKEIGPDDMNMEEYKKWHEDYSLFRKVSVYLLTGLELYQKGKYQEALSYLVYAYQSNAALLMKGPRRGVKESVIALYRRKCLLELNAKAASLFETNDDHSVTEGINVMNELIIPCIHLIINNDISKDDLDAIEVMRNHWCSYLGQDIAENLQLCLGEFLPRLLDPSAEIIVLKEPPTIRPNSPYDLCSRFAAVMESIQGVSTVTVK
Summary of the method: as §1

Measured: log2 ratio of Biotin-Ahx-Ub-VS probe labelling

Sequence of USP24 (Q9UPU5 whole entry): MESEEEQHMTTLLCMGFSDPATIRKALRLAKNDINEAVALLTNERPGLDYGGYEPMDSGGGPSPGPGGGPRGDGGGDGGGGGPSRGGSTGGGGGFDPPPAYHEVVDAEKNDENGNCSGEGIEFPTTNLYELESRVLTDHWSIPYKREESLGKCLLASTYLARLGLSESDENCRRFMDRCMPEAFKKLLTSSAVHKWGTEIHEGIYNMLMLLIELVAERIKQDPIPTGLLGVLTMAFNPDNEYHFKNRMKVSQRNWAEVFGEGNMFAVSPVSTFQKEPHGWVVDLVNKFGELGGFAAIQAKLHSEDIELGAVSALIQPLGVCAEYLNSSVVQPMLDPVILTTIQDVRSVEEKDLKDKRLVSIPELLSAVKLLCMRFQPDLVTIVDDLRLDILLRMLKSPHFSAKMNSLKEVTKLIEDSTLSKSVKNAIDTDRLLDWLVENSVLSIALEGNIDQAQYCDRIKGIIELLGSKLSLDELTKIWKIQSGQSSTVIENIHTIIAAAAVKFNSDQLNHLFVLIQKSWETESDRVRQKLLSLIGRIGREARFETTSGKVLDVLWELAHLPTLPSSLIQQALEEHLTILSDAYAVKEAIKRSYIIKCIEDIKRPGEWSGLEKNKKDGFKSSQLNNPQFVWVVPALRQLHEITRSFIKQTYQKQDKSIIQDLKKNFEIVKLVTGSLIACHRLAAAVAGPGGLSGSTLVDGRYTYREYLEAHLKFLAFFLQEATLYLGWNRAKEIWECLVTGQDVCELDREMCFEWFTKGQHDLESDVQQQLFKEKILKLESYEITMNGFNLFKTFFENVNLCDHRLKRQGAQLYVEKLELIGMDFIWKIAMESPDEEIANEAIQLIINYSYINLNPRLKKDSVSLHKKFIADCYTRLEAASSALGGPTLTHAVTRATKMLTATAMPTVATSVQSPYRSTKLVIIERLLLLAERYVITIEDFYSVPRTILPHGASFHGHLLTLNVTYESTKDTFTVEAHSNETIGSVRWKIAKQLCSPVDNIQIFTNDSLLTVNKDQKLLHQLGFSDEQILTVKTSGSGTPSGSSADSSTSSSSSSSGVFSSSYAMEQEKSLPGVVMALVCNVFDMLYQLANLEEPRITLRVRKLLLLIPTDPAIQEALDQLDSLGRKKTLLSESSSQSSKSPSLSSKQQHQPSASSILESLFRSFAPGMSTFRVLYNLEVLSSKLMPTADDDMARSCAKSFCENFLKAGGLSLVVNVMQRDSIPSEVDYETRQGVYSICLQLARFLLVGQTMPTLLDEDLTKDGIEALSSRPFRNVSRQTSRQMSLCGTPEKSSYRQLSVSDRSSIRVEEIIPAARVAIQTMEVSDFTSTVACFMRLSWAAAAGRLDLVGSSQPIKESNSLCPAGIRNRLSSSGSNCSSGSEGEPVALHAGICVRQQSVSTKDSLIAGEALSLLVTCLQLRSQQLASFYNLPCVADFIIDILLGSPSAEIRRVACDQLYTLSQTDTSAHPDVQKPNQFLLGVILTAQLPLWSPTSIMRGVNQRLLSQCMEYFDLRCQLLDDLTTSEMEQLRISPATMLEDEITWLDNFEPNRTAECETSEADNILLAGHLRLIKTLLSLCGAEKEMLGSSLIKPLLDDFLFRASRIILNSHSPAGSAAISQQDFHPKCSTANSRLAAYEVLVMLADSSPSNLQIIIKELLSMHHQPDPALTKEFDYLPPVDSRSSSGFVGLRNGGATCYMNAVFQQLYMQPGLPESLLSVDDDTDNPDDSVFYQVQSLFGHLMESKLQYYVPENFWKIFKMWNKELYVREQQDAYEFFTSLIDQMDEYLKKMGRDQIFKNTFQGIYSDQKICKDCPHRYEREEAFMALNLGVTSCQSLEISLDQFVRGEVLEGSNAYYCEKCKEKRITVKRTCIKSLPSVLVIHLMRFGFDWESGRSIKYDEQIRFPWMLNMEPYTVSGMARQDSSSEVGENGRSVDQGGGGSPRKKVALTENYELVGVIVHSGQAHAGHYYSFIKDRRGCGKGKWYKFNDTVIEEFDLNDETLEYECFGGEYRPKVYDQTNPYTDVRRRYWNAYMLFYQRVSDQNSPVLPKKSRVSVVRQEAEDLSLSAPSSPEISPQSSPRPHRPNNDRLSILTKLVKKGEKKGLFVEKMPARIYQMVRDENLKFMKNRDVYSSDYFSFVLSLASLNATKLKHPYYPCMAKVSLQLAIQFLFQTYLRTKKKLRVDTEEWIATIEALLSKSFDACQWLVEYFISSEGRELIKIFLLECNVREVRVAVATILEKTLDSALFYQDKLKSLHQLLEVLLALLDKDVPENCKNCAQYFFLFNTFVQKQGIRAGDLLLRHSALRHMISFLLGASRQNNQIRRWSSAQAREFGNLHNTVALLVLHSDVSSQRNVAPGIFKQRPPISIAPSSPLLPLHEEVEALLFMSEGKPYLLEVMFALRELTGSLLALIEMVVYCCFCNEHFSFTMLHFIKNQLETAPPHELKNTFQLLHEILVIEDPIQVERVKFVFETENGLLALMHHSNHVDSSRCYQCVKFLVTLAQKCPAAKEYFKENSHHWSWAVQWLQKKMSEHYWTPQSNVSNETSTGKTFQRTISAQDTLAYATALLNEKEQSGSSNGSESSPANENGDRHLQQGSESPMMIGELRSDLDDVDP

O=C(CCl)NCc1cccc(N2CCCC2=O)c1
inactive: [1] 0.025 | [2] 0.00291 | [3] -0.383 | [4] -0.252
